The target in one assay is POU1 (OCT1 POU domain) (human, UniProt P14859 260-458). In words: EMSA-SELEX-seq; no BOB1; 20 mM Tris-HCl pH 7.6, 140 mM NaCl, 10% glycerol, 0.5 mM EDTA, 0.05% Triton X-100, 0.1 mg/mL BSA, 0.1 mg/mL poly(dI-dC), 5 mM DTT, room temperature, 20 min; high values mean tight binding. The note with it: protein: recombinant; dsDNA, one strand shown. The method in brief: (§1)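 Binding preference is the percentage of sequenced 8-mers matching a motif pattern. Tagged POU-domain proteins expressed in E. coli BL21 were purified under denaturing conditions and renatured. For binding, 30 ng protein met 300 ng of a PCR-amplified double-stranded random 35-nt library, with or without 28 ng coactivator protein, in 20 μL Tris–HCl pH 7.6 binding buffer for 20 min at RT. Complex bands were cut from native 6% PAGE, eluted and PCR-amplified over four rounds, then Illumina-sequenced.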
Sequence of POU1 (OCT1 POU domain) (P14859 260-458): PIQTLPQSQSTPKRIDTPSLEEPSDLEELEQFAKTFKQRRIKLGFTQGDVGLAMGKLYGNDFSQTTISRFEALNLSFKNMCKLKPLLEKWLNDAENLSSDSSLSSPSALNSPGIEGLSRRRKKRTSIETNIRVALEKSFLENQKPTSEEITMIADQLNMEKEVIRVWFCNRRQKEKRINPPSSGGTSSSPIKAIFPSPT
Background: In EMSA bound probe runs differently from free probe, usually more slowly.

Another assay concerns the target T1, POU2 (OCT2 POU domain) (human, UniProt P09086 175-386).
T1 sequence: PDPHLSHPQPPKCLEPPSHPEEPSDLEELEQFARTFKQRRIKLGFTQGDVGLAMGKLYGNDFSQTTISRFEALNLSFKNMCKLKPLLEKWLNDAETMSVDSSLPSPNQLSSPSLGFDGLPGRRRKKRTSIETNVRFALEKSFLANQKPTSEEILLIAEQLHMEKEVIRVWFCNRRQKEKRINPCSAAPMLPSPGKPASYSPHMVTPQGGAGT
The description is as above. The note with it: protein: recombinant; dsDNA, one strand shown. The method in brief:
as §1

Assay [1] concerns the target POU1 (OCT1 POU domain);BOB1 (OBF1, OCA-B) (human;human, UniProt P14859;Q16633 260-458;1-256, |). In words: EMSA-SELEX-seq; with BOB1 (ternary complex band); 20 mM Tris-HCl pH 7.6, 140 mM NaCl, 10% glycerol, 0.5 mM EDTA, 0.05% Triton X-100, 0.1 mg/mL BSA, 0.1 mg/mL poly(dI-dC), 5 mM DTT, room temperature, 20 min; high values mean tight binding. The note with it: protein: recombinant;recombinant; copies: 1;1; dsDNA, one strand shown. The method in brief:
as §1

The target in assay [2] is T2, POU2 (OCT2 POU domain);BOB1 (OBF1, OCA-B) (human;human, UniProt P09086;Q16633 175-386;1-256, |).
T2 sequence 1: T1 sequence
T2 sequence 2: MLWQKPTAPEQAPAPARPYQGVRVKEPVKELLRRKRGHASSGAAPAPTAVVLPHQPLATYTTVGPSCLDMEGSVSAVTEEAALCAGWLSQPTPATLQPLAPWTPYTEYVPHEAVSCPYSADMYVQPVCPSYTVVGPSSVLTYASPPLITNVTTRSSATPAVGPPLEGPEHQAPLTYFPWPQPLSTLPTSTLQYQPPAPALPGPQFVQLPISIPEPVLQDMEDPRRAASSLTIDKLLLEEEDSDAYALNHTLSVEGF
The description is as above. The note with it: protein: recombinant;recombinant; copies: 1;1; dsDNA, one strand shown. In short, it runs like this:
as §1

These results are taken from paper PMC10812921, “Transcriptional Coactivator BOB1 (OBF1, OCA-B) Modulates the Specificity of DNA Recognition by the POU-Domain Factors OCT1 and OCT2 in a Monomeric Configuration”.

For the sequence ACTATAAG, the binding signal is 0.029 % of ANNNNAAN 8-mers with POU1 (OCT1 POU domain), 0.0339 % of ANNNNAAN 8-mers with POU2 (OCT2 POU domain), 0.03 % of ANNNNAAN 8-mers in assay [1] and 0.0314 % of ANNNNAAN 8-mers in assay [2].

Turning to AGTGGAAC, the binding signal in the assay with POU1 (OCT1 POU domain) was 0.0267 % of ANNNNAAN 8-mers; in the assay with POU2 (OCT2 POU domain), 0.0207 % of ANNNNAAN 8-mers; in assay [1], 0.0281 % of ANNNNAAN 8-mers; in assay [2] it was 0.0314 % of ANNNNAAN 8-mers.

Turning to AGGAAAAG, the binding signal in the assay with POU1 (OCT1 POU domain) is 0.1 % of ANNNNAAN 8-mers; in the assay with POU2 (OCT2 POU domain), 0.08 % of ANNNNAAN 8-mers; in assay [1], 0.133 % of ANNNNAAN 8-mers; in assay [2], 0.0702 % of ANNNNAAN 8-mers.

ACGTAAAG: the binding signal with POU1 (OCT1 POU domain) is 0.0416 % of ANNNNAAN 8-mers; with POU2 (OCT2 POU domain), 0.0409 % of ANNNNAAN 8-mers; in assay [1], 0.0667 % of ANNNNAAN 8-mers; in assay [2] it was 0.0479 % of ANNNNAAN 8-mers.

In the case of AATAAAAC, the binding signal with POU1 (OCT1 POU domain) was 0.0751 % of ANNNNAAN 8-mers; in the assay with POU2 (OCT2 POU domain), 0.0967 % of ANNNNAAN 8-mers; in assay [1], 0.0757 % of ANNNNAAN 8-mers; in assay [2] it was 0.0726 % of ANNNNAAN 8-mers.

For ATCAAAAG, the binding signal was 0.045 % of ANNNNAAN 8-mers with POU1 (OCT1 POU domain), 0.0414 % of ANNNNAAN 8-mers in the assay with POU2 (OCT2 POU domain), 0.0581 % of ANNNNAAN 8-mers in assay [1] and 0.0388 % of ANNNNAAN 8-mers in assay [2].

Turning to AATACAAT, the binding signal with POU1 (OCT1 POU domain) is 0.0797 % of ANNNNAAN 8-mers; with POU2 (OCT2 POU domain), 0.107 % of ANNNNAAN 8-mers; in assay [1], 0.0663 % of ANNNNAAN 8-mers; in assay [2], 0.0982 % of ANNNNAAN 8-mers.

With AGACGAAG, the binding signal with POU1 (OCT1 POU domain) was 0.0198 % of ANNNNAAN 8-mers; with POU2 (OCT2 POU domain), 0.019 % of ANNNNAAN 8-mers; in assay [1], 0.0203 % of ANNNNAAN 8-mers; in assay [2] it was 0.0272 % of ANNNNAAN 8-mers.

Take AGACAAAA: the binding signal with POU1 (OCT1 POU domain) is 0.0675 % of ANNNNAAN 8-mers; with POU2 (OCT2 POU domain), 0.0489 % of ANNNNAAN 8-mers; in assay [1], 0.0808 % of ANNNNAAN 8-mers; in assay [2], 0.0322 % of ANNNNAAN 8-mers.

With AACTCAAG, the binding signal with POU1 (OCT1 POU domain) was 0.0194 % of ANNNNAAN 8-mers; in the assay with POU2 (OCT2 POU domain) it was 0.0219 % of ANNNNAAN 8-mers; in assay [1], 0.0164 % of ANNNNAAN 8-mers; in assay [2], 0.0289 % of ANNNNAAN 8-mers.

As for ACCTGAAC, the binding signal was 0.021 % of ANNNNAAN 8-mers with POU1 (OCT1 POU domain), 0.0113 % of ANNNNAAN 8-mers in assay [1] and 0.0215 % of ANNNNAAN 8-mers in assay [2].

For the sequence AAGGCAAG, the binding signal with POU1 (OCT1 POU domain) is 0.0328 % of ANNNNAAN 8-mers; with POU2 (OCT2 POU domain), 0.038 % of ANNNNAAN 8-mers; in assay [1], 0.0328 % of ANNNNAAN 8-mers; in assay [2] it was 0.0256 % of ANNNNAAN 8-mers.

As to ATTTTAAC, the binding signal with POU1 (OCT1 POU domain) was 0.0812 % of ANNNNAAN 8-mers; with POU2 (OCT2 POU domain), 0.0921 % of ANNNNAAN 8-mers; in assay [1], 0.0652 % of ANNNNAAN 8-mers; in assay [2], 0.0652 % of ANNNNAAN 8-mers.

On to ATCTGAAG, for which the binding signal was 0.0297 % of ANNNNAAN 8-mers with POU1 (OCT1 POU domain), 0.0409 % of ANNNNAAN 8-mers with POU2 (OCT2 POU domain), 0.0359 % of ANNNNAAN 8-mers in assay [1] and 0.0413 % of ANNNNAAN 8-mers in assay [2].

For the sequence ACTCCAAC, the results for the binding signal (with POU1 (OCT1 POU domain); in assay [1]; in assay [2]) were 0.0126 % of ANNNNAAN 8-mers, 0.0113 % of ANNNNAAN 8-mers and 0.0198 % of ANNNNAAN 8-mers, respectively.

With AGTGTAAG, the binding signal was 0.032 % of ANNNNAAN 8-mers with POU1 (OCT1 POU domain), 0.0443 % of ANNNNAAN 8-mers with POU2 (OCT2 POU domain), 0.0406 % of ANNNNAAN 8-mers in assay [1] and 0.0421 % of ANNNNAAN 8-mers in assay [2].

As to AATACAAA, the binding signal with POU1 (OCT1 POU domain) was 0.134 % of ANNNNAAN 8-mers; in the assay with POU2 (OCT2 POU domain), 0.108 % of ANNNNAAN 8-mers; in assay [1] it was 0.148 % of ANNNNAAN 8-mers; in assay [2], 0.121 % of ANNNNAAN 8-mers.

On to ACACAAAT, for which the binding signal in the assay with POU1 (OCT1 POU domain) was 0.116 % of ANNNNAAN 8-mers; with POU2 (OCT2 POU domain), 0.0857 % of ANNNNAAN 8-mers; in assay [1], 0.175 % of ANNNNAAN 8-mers; in assay [2], 0.0916 % of ANNNNAAN 8-mers.

ACAGGAAG: the binding signal in the assay with POU1 (OCT1 POU domain) is 0.0343 % of ANNNNAAN 8-mers; with POU2 (OCT2 POU domain), 0.038 % of ANNNNAAN 8-mers; in assay [1] it was 0.0332 % of ANNNNAAN 8-mers; in assay [2], 0.0396 % of ANNNNAAN 8-mers.

Consider ATTTCAAA, for which the binding signal in the assay with POU1 (OCT1 POU domain) was 0.0866 % of ANNNNAAN 8-mers; with POU2 (OCT2 POU domain) it was 0.0852 % of ANNNNAAN 8-mers; in assay [1] it was 0.103 % of ANNNNAAN 8-mers; in assay [2], 0.0751 % of ANNNNAAN 8-mers.

With AAATAAAA, the binding signal is 0.177 % of ANNNNAAN 8-mers in the assay with POU1 (OCT1 POU domain), 0.177 % of ANNNNAAN 8-mers with POU2 (OCT2 POU domain), 0.199 % of ANNNNAAN 8-mers in assay [1] and 0.171 % of ANNNNAAN 8-mers in assay [2].

In the case of ACTGGAAG, the binding signal with POU1 (OCT1 POU domain) was 0.021 % of ANNNNAAN 8-mers; with POU2 (OCT2 POU domain) it was 0.027 % of ANNNNAAN 8-mers; in assay [1], 0.0211 % of ANNNNAAN 8-mers; in assay [2], 0.0314 % of ANNNNAAN 8-mers.

Regarding ACACGAAT, the binding signal in the assay with POU1 (OCT1 POU domain) is 0.0347 % of ANNNNAAN 8-mers; with POU2 (OCT2 POU domain), 0.0575 % of ANNNNAAN 8-mers; in assay [1] it was 0.0379 % of ANNNNAAN 8-mers; in assay [2], 0.0438 % of ANNNNAAN 8-mers.

As for AGTTAAAT, the binding signal in the assay with POU1 (OCT1 POU domain) is 0.219 % of ANNNNAAN 8-mers; with POU2 (OCT2 POU domain), 0.213 % of ANNNNAAN 8-mers; in assay [1] it was 0.217 % of ANNNNAAN 8-mers; in assay [2], 0.127 % of ANNNNAAN 8-mers.

For the sequence ACGAGAAC, the binding signal with POU1 (OCT1 POU domain) is 0.0179 % of ANNNNAAN 8-mers; with POU2 (OCT2 POU domain), 0.0178 % of ANNNNAAN 8-mers; in assay [1], 0.0156 % of ANNNNAAN 8-mers; in assay [2], 0.0165 % of ANNNNAAN 8-mers.

On to ATATAAAG, for which the binding signal in the assay with POU1 (OCT1 POU domain) is 0.0725 % of ANNNNAAN 8-mers; with POU2 (OCT2 POU domain), 0.088 % of ANNNNAAN 8-mers; in assay [1], 0.0597 % of ANNNNAAN 8-mers; in assay [2] it was 0.0603 % of ANNNNAAN 8-mers.

With AGGGTAAC, the binding signal with POU1 (OCT1 POU domain) is 0.0339 % of ANNNNAAN 8-mers; in the assay with POU2 (OCT2 POU domain) it was 0.0328 % of ANNNNAAN 8-mers; in assay [1], 0.0343 % of ANNNNAAN 8-mers; in assay [2], 0.0322 % of ANNNNAAN 8-mers.

ATGGGAAG: the binding signal with POU1 (OCT1 POU domain) is 0.0652 % of ANNNNAAN 8-mers; with POU2 (OCT2 POU domain) it was 0.0696 % of ANNNNAAN 8-mers; in assay [1] it was 0.0683 % of ANNNNAAN 8-mers; in assay [2] it was 0.0735 % of ANNNNAAN 8-mers.

For AGTCTAAA, the binding signal with POU1 (OCT1 POU domain) was 0.037 % of ANNNNAAN 8-mers; with POU2 (OCT2 POU domain), 0.0501 % of ANNNNAAN 8-mers; in assay [1] it was 0.0398 % of ANNNNAAN 8-mers; in assay [2], 0.0504 % of ANNNNAAN 8-mers.

With AAATTAAC, the binding signal with POU1 (OCT1 POU domain) is 0.334 % of ANNNNAAN 8-mers; with POU2 (OCT2 POU domain) it was 0.33 % of ANNNNAAN 8-mers; in assay [1] it was 0.188 % of ANNNNAAN 8-mers; in assay [2], 0.196 % of ANNNNAAN 8-mers.
